Laboratory results: ChEMBL document CHEMBL1201862, “PubChem BioAssay data set” (2004)
The campaign covered roughly 420,000 compounds. About 64,000 (15%) were called active. Roughly 27% stayed inconclusive and do not appear here. No cut-off for these calls is given here. The sample as a whole holds a higher share of actives than the screen did.

Molecular target: Tyrosyl-DNA phosphodiesterase 1 (Homo sapiens) (UniProt Q9NUW8)
Test: qHTS for Inhibitors of human tyrosyl-DNA phosphodiesterase 1 (TDP1): qHTS in cells in absence of CPT.
Format: functional

Chain of Tyrosyl-DNA phosphodiesterase 1 (Homo sapiens) (Q9NUW8 whole entry): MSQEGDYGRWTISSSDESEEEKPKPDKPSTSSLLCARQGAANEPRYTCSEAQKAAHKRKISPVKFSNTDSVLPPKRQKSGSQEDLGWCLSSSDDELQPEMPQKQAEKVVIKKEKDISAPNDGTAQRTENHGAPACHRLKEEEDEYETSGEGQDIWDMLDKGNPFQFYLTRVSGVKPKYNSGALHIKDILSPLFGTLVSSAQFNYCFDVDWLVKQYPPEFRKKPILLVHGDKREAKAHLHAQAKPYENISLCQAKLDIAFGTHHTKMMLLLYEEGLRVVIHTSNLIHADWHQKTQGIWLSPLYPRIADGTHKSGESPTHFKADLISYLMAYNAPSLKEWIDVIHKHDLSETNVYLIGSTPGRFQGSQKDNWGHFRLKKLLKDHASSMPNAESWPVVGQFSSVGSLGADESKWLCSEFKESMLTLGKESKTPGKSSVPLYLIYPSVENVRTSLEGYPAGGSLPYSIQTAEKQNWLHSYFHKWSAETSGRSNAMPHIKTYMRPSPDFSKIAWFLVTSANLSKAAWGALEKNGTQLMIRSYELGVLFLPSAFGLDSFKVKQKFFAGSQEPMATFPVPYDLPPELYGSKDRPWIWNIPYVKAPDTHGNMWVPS

SMILES | Potency
CC(C)C(C)c1cccc2c1NC=S2C(C)C(C)C (stereo not drawn) | 5.62 µM (active)
CN(C)c1ccc(/C=C/c2cccc3c2N(CCCCI)C=S3/C=C/c2ccc(N(C)C)cc2)cc1 (stereo not drawn) | 15.8 µM (active)
ICCCCN1C=S(CI)c2ccccc21 (stereo not drawn) | 8.91 µM (active)
COc1ccc(OC)c(/C=C/c2cccc3c2N(CCCCI)C=S3/C=C/c2cc(OC)ccc2OC)c1 (stereo not drawn) | 7.08 µM (active)
CCOc1ccc(N2C(=O)c3ccccc3N/C2=C\N2CCN(C(=O)c3ccco3)CC2)cc1 | 10 µM (active)
COc1ccccc1/C=C/C(=O)c1cccs1 | 5.96 µM (active)
O=C(/C=C/c1ccc(Cl)cc1)c1cccs1 | 7.5 µM (active)
Cc1cccc2c1N(CCCCI)C=S2C (stereo not drawn) | 3.98 µM (active)
